Source: PubChem BioAssay
This excerpt belongs to a sample that is enriched for hits.
Chlamy TAG: inducers of TAG accumulation in Chlamydomonas, primary screen, qHTS, Chlamydomonas reinhardtii; AID 1159537, 2015; Nile Red fluorescence, 72 h; hit rate 0.84% among 44,000; calls only at 10 µM (by protocol); call rule not given here;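 further: hits raise Nile Red signal meaning more stored TAG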
Active calls of the source: *; i = inactive; + = active, no number.

SMILES	Chlamy TAG
O=C(Nc1ccc(Br)cc1)c1ccccc1Cl	+
Cc1cc(C)c(NC(=O)COc2ccccc2[N+](=O)[O-])c(C)c1	+
Cc1ccc(OCC(O)CN(C)C)cc1 (configuration not stated)	i
Cc1ccc(N2CCN(C3C4CC5CC(C4)CC3C5)CC2)cc1 (configuration not stated)	i
COc1cccc(CN2CCN(C(=O)c3cc(OC)c(OC)c(OC)c3)CC2)c1OC	+
COc1cc(Cl)c(S(=O)(=O)Nc2ccccn2)cc1Cl	i
CCCN1CCC(N2CCN(c3ccc([N+](=O)[O-])cc3)CC2)CC1	i
O=S(=O)(c1ccc(F)cc1)N1CCN(c2ccccc2)CC1	i
Cc1cccc(OCCOCCN2CCCC2)c1C	i
Clc1ccc(Cl)c(OCCCCN2CCNCC2)c1	+
Cc1ccc(NC(=O)CCC(=O)O)c(C)c1	i
CC(C)(C)c1csc(NC(=O)c2ccc(N3CCOCC3)c([N+](=O)[O-])c2)n1	+
CN(C)C1=C(Nc2ccc(F)c(F)c2)C(=O)c2ccccc2C1=O	i
O=C1CC(N2CCN(Cc3ccc4c(c3)OCO4)CC2)C(=O)N1CCc1ccccc1 (configuration not stated)	+
O=C(Nc1ccc([N+](=O)[O-])cc1)N1CCN(c2ccc(F)cc2)CC1	i
CN1CC(=O)N(C)c2ncn(C)c2C1=O	i
C=C(C)Cn1c(SCC(=O)O)nnc1-c1ccc(Cl)cc1Cl	i
Cc1c(Cl)cccc1NC(=O)C1CC(=O)N(c2ccccc2)C1 (configuration not stated)	i
COc1ccc(C(=O)N2CCN(c3ccccc3F)CC2)cc1[N+](=O)[O-]	i
N#CCNC(=O)c1ccccc1I	i
COc1cc([N+](=O)[O-])ccc1NC(=O)c1c(F)c(F)c(F)c(F)c1F	+
Cc1ccc(OCC(O)CN(C)C2CCCCC2)cc1C (configuration not stated)	+
COc1ccc(NC(=O)C(Cl)Cl)cc1Cl	i
O=[N+]([O-])c1cccc(CNC2CCCC2)c1	i
Cc1ccc(NC(=O)CN2CCN(c3ccc(F)cc3)CC2)cc1	i
SMILES	Chlamy TAG
OC1CCN(Cc2cccc(Oc3ccccc3)c2)CC1	i
CN1CCN(CCCCOc2ccc(C(=O)c3ccccc3)cc2)CC1	i
CN1CCN(CCCOc2ccc(Cl)c(Cl)c2)CC1	i
Cc1ccc(NC2C=CS(=O)(=O)C2)cc1C (configuration not stated)	i
O=C(COc1ccccc1C(=O)Nc1ccccn1)Nc1ccccc1Cl	i
COc1ccc(-c2ncnn2-c2ccc(C)c(Cl)c2)cc1OC	i
Cc1ccccc1CSCC(=O)Nc1ccc(C(N)=O)cc1	i
Cc1cc(C)c(S(=O)(=O)N2CCN(C)CC2)cc1C	i
COc1cc(SC)ccc1C(=O)NC(C)CCc1ccccc1 (configuration not stated)	i
CC1CN(C(=O)CCc2ccccc2)CC(C)O1 (configuration not stated)	i
O=C(CCC1CCCCC1)Nc1ccccc1[N+](=O)[O-]	i
CCC(=O)Nc1ccc(-c2nnc(SCC(=O)O)n2C)cc1	i
CC1CCCCN1S(=O)(=O)c1ccc(NC(=O)c2ccc(Cl)cc2Cl)cc1 (configuration not stated)	+
CN1CCN(C2Cc3ccccc3C2)CC1	i
c1ccc(CN2CCN(C3C4CC5CC(C4)CC3C5)CC2)cc1 (configuration not stated)	i
CCOc1cccc(C(=O)Nc2ccccc2C(C)C)c1	i
O=C1C(=O)N(Cc2cccnc2)C(c2ccccc2F)C1=C(O)c1ccc(Cl)cc1 (configuration not stated)	i
Cc1cc(Br)ccc1OCCCN1CCOCC1	i
COc1cc(C2C3=C(CC(C)(C)CC3=O)NC3=C2C(=O)CC(C)(C)C3)cc([N+](=O)[O-])c1O	i
O=C(O)CNC(=O)c1ccc(Cl)cc1	i
COc1ccc(CNC2CCCC(C)C2)cc1 (configuration not stated)	+
O=C(CSC1CC(=O)N(c2ccc(F)cc2)C1=O)Nc1ccc(Cl)cc1 (configuration not stated)	i
COc1ccc(CNCc2ccc(C)cc2C)cc1	i
O=[N+]([O-])c1cc2c(cc1CNC(Cc1ccccc1)c1ccccc1)OCO2 (configuration not stated)	i
OCCNc1nc(-c2ccccc2F)nc2ccccc12	i
SMILES	Chlamy TAG
COc1cc(C(=O)Nc2ccc(S(=O)(=O)N3CCCCC3C)cc2)cc(OC)c1OC (configuration not stated)	i
COc1ccc2nc(SCC(=O)Nc3cccc(C)c3)[nH]c2c1	i
COc1ccc(-c2csc(C(C#N)=Cc3cccc(F)c3)n2)cc1	i
Cc1ccccc1NS(=O)(=O)c1ccc(NS(=O)(=O)c2cc(Cl)ccc2Cl)cc1	i
Cc1ccccc1C(=O)Nc1ccc([N+](=O)[O-])cc1	i
C=CCc1cc(OC)ccc1OCCOCCN1CCN(C)CC1	i
C=CCNS(=O)(=O)c1ccccc1[N+](=O)[O-]	i
O=C(Nc1nnc(SCc2ccccc2F)s1)Nc1ccc(Cl)cc1Cl	i
C/C=C(\C)CN1CCN(Cc2ccccc2)CC1	i
Clc1ccc(N2CCN(Cc3ccsc3)CC2)cc1	+
